In PubChem BioAssay (NCATS):
Records with an inconclusive call do not appear. Activity calls are given as the source filed them. Calls follow the shape of the dose curve; as a rule, active = well fitted curve in the direction sought with a large enough effect; inconclusive = small, poorly fitted or top-dose-only effect, or another doubt; inactive = no such curve, though single readings can be large; an effect the other way counts as inactive or inconclusive. Where a SMILES comes first, the peptide text is derived from it. Bridges are numbered along the chain shown (N, C = ends). [ ]: non-standard residue; d: D form. hArg = N=C(N)NCCCC[C@H](N)C(=O)O; Mpa = O=C(O)CCS

Experiments:
[1] = test system: UISO; experiment: qHTS assay to identify novel small-molecules to repurpose for Merkel cell carcinoma treatment (AID 1296009); details: MCC and control cell lines, CellTiter-Glo viability, 72 h; series mostly up to 46 µM; also: nearly all actives have a fitted effect of over 60% in size
Outline: (§1)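 Cells were incubated with compound for 72 hr at 37 degree celsius before CellTiter-Glo addition. Luminescence was normalized with no-cell wells as full cytotoxicity and DMSO as baseline.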

[2] = test system: WaGa; experiment: as above; details: MCC and control cell lines, CellTiter-Glo viability, 72 h; series mostly up to 46 µM
Outline: as §1

[3] = test system: C33A; experiment: Primary qHTS to identify gynecologic anti-cancer compounds using libraries of approved drugs and bioactive compounds (AID 1345084); details: Gynecologic cancer cell panel viability, ATPlite luminescence, 48 h; series mostly up to 57.5 µM; also: nearly all actives have a fitted effect of over 55% in size; also: potency is read from the fitted curve at half-maximal effect
Outline: (§2)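 In this quantitative HTS, cell killing is estimated from loss of ATP-dependent luciferase light. Cells see five compound concentrations over a 48 h exposure.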

[4] = test system: CAOV3; experiment: as above; details: Gynecologic cancer cell panel viability, ATPlite luminescence, 48 h; series mostly up to 57.5 µM
Outline: as §2

[5] = test system: CASKI; experiment: as above; details: Gynecologic cancer cell panel viability, ATPlite luminescence, 48 h; series mostly up to 57.5 µM
Outline: as §2

[6] = test system: Es-2; experiment: as above; details: Gynecologic cancer cell panel viability, ATPlite luminescence, 48 h; series mostly up to 57.5 µM
Outline: as §2

[7] = test system: HeLa; experiment: as above; details: Gynecologic cancer cell panel viability, ATPlite luminescence, 48 h; series mostly up to 57.5 µM
Outline: as §2

[8] = test system: Hek293T; experiment: as above; details: Gynecologic cancer cell panel viability, ATPlite luminescence, 48 h, control line for the selectivity index; series mostly up to 57.5 µM
Outline: as §2

[9] = test system: JEG-3; experiment: as above; details: Gynecologic cancer cell panel viability, ATPlite luminescence, 48 h; series mostly up to 57.5 µM
Outline: as §2

[10] = test system: OV90; experiment: as above; details: Gynecologic cancer cell panel viability, ATPlite luminescence, 48 h; series mostly up to 57.5 µM
Outline: as §2

[11] = test system: PA-1; experiment: as above; details: Gynecologic cancer cell panel viability, ATPlite luminescence, 48 h; series mostly up to 57.5 µM
Outline: as §2

[12] = test system: SKOV3; experiment: as above; details: Gynecologic cancer cell panel viability, ATPlite luminescence, 48 h; series mostly up to 57.5 µM
Outline: as §2

[13] = test system: Tov-21-G; experiment: as above; details: Gynecologic cancer cell panel viability, ATPlite luminescence, 48 h; series mostly up to 57.5 µM
Outline: as §2

[14] = test system: Tov112D; experiment: as above; details: Gynecologic cancer cell panel viability, ATPlite luminescence, 48 h; series mostly up to 57.5 µM
Outline: as §2

[15] = Drug repurposing screens with cells derived from glioblastoma tumor samples (AID 1345199); details: GBM patient neurospheres viability, ATP luminescence, 48 h; also: nearly all actives have a fitted effect of over 40% in size; also: potency is read from the fitted curve at half-maximal effect
Outline: (§3)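 Four patient lines of CD133+ GBM neurospheres were screened at several concentrations; hits were retested in those lines plus three slower-growing GBM lines, using 48-hour treatment and ATP-based viability.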

[16] = test system: astro; experiment: as above; details: viability, ATP luminescence, 48 h; series mostly up to 45.9 µM
Outline: as §3

[17] = at 45.9 µM (top of the series), tumour line B
[18] = at 45.9 µM (top of the series), tumour line D
[19] = at 46 µM (top of the series), tumour line A
[20] = at 46.1 µM (top of the series), tumour line C
% is scaled to controls: 0 for no effect and ±100 for the full control effect.

COc1ccc(-c2cc(=O)c3c(O)cc(O[C@@H]4O[C@H](CO[C@@H]5O[C@@H](C)[C@H](O)[C@@H](O)[C@H]5O)[C@@H](O)[C@H](O)[C@H]4O)cc3o2)cc1O
inactive: outcome [1] | outcome [2] | outcome [3] | outcome [4] | outcome [5] | outcome [6] | outcome [7] | outcome [8] | outcome [9] | Potency [10] | outcome [11] | outcome [12] | outcome [13] | outcome [14] | activity, negative = cell killing [15, 17] -6.79% | activity, negative = cell killing [15, 18] 0.355% | activity, negative = cell killing [15, 19] -29.8% | activity, negative = cell killing [15, 20] 3.81%

Cc1cc(C)c(NC(=O)CN(CC(=O)O)CC(=O)O)c(C)c1Br
inactive: outcome [1] | outcome [2] | outcome [3] | outcome [4] | outcome [5] | outcome [6] | outcome [7] | outcome [8] | outcome [9] | Potency [10] | outcome [11] | outcome [12] | outcome [13] | outcome [14] | activity, negative = cell killing [15, 17] -5.55% | activity, negative = cell killing [15, 18] -2.68% | activity, negative = cell killing [15, 19] -17.3% | activity, negative = cell killing [15, 20] -18.8% | outcome [16]

C=CCSCC1Nc2cc(Cl)c(S(N)(=O)=O)cc2S(=O)(=O)N1 (stereo not given)
inactive: outcome [1] | outcome [2] | outcome [3] | outcome [4] | outcome [5] | outcome [6] | outcome [7] | outcome [8] | outcome [9] | Potency [10] | outcome [11] | outcome [12] | outcome [13] | outcome [14] | activity, negative = cell killing [15, 17] -4.84% | activity, negative = cell killing [15, 18] -16.7% | activity, negative = cell killing [15, 19] -17.1% | activity, negative = cell killing [15, 20] -16.4% | outcome [16]

NC(=O)[C@@H]1CSSCCC(=O)N[C@@H](CCCCN=C(N)N)C(=O)NCC(=O)N[C@@H](CC(=O)O)C(=O)N[C@@H](Cc2c[nH]c3ccccc23)C(=O)N2CCC[C@H]2C(=O)N1 ([Mpa][hArg]GDWPC-NH2; disulfide 1-7)
inactive: outcome [1] | outcome [2] | outcome [3] | outcome [4] | outcome [5] | outcome [6] | outcome [7] | outcome [8] | outcome [9] | Potency [10] | outcome [11] | outcome [12] | outcome [13] | outcome [14] | activity, negative = cell killing [15, 17] 1.12% | activity, negative = cell killing [15, 18] 4.68% | activity, negative = cell killing [15, 19] -11% | activity, negative = cell killing [15, 20] -19.2% | outcome [16]

Cn1cc(C(=O)[C@@H]2CCc3nc[nH]c3C2)c2ccccc21
inactive: outcome [1] | outcome [2] | outcome [3] | outcome [4] | outcome [5] | outcome [6] | outcome [7] | outcome [8] | outcome [9] | Potency [10] | outcome [11] | outcome [12] | outcome [13] | outcome [14]

C[C@@H]1O[C@@H](OC[C@H]2O[C@@H](Oc3c(-c4ccc(O)c(O)c4)oc4cc(O)cc(O)c4c3=O)[C@H](O)[C@@H](O)[C@@H]2O)[C@H](O)[C@H](O)[C@H]1O
inactive: outcome [1] | outcome [2] | outcome [3] | outcome [4] | outcome [5] | outcome [6] | outcome [7] | outcome [8] | outcome [9] | Potency [10] | outcome [11] | outcome [12] | outcome [13] | outcome [14] | activity, negative = cell killing [15, 17] -2.66% | activity, negative = cell killing [15, 18] 3.42% | activity, negative = cell killing [15, 19] -16.5% | activity, negative = cell killing [15, 20] -1.98% | outcome [16]

NS(=O)(=O)c1cc2c(cc1C(F)(F)F)NCNS2(=O)=O
inactive: outcome [1] | outcome [2] | outcome [3] | outcome [4] | outcome [5] | outcome [6] | outcome [7] | outcome [8] | outcome [9] | Potency [10] | outcome [11] | outcome [12] | outcome [13] | outcome [14] | activity, negative = cell killing ([15]; at 20 µM (top of the series), tumour line C) -8.4% | activity, negative = cell killing ([15]; at 21.2 µM (top of the series), tumour line B) 8.4% | activity, negative = cell killing ([15]; at 21.2 µM (top of the series), tumour line D) -16.1% | activity, negative = cell killing ([15]; at 21.3 µM (top of the series), tumour line A) -5.19%

CCCCCCCC(=O)OCC(O)CO (stereo not given)
active: Potency [10] 3.55 µM
inactive: outcome [1] | outcome [2] | outcome [3] | outcome [4] | outcome [5] | outcome [6] | outcome [7] | outcome [8] | outcome [9] | outcome [11] | outcome [12] | outcome [13] | outcome [14] | activity, negative = cell killing [15, 17] -0.0604% | activity, negative = cell killing [15, 18] -12.6% | activity, negative = cell killing [15, 19] -23.4% | activity, negative = cell killing [15, 20] -3.44% | outcome [16]

CC(=O)N[C@@H](CC(C)C)C(=O)O
inactive: outcome [1] | outcome [2] | outcome [3] | outcome [4] | outcome [5] | outcome [6] | outcome [7] | outcome [8] | outcome [9] | Potency [10] | outcome [11] | outcome [12] | outcome [13] | outcome [14] | activity, negative = cell killing [15, 17] -11.1% | activity, negative = cell killing [15, 18] -9.62% | activity, negative = cell killing [15, 19] -21.1% | activity, negative = cell killing [15, 20] -11.2% | outcome [16]

CC1(C)S[C@@H]2[C@H](NC(=O)C(C(=O)O)c3ccccc3)C(=O)N2[C@H]1C(=O)O (stereo not given in full)
inactive: outcome [1] | outcome [2] | outcome [3] | outcome [4] | outcome [5] | outcome [6] | outcome [7] | outcome [8] | outcome [9] | Potency [10] | outcome [11] | outcome [12] | outcome [13] | outcome [14] | activity, negative = cell killing [15, 17] 2.69% | activity, negative = cell killing [15, 18] -6.27% | activity, negative = cell killing [15, 19] -8.84% | activity, negative = cell killing [15, 20] 7.57%

CN1C(C)(C)CCCC1(C)C
inactive: outcome [1] | outcome [2] | outcome [3] | outcome [4] | outcome [5] | outcome [6] | outcome [7] | outcome [8] | outcome [9] | Potency [10] | outcome [11] | outcome [12] | outcome [13] | outcome [14] | activity, negative = cell killing [15, 17] -6.99% | activity, negative = cell killing [15, 18] 3.96% | activity, negative = cell killing [15, 19] -29.4% | activity, negative = cell killing [15, 20] -8.74% | outcome [16]

CN(C/C=C/C#CC(C)(C)C)Cc1cccc2ccccc12
active: Potency ([15]; tumour line A) 20 µM
inactive: outcome [1] | outcome [2] | outcome [3] | outcome [4] | outcome [5] | outcome [6] | outcome [7] | outcome [8] | outcome [9] | Potency [10] | outcome [11] | outcome [12] | outcome [13] | outcome [14] | activity, negative = cell killing [15, 20] -0.19%

C/C(=C(\CCO)SS/C(CCO)=C(\C)N(C=O)Cc1cnc(C)nc1N)N(C=O)Cc1cnc(C)nc1N
inactive: outcome [1] | outcome [2] | outcome [3] | outcome [4] | outcome [5] | outcome [6] | outcome [7] | outcome [8] | outcome [9] | Potency [10] | outcome [11] | outcome [12] | outcome [13] | outcome [14] | activity, negative = cell killing [15, 17] 0.803% | activity, negative = cell killing [15, 18] 1.23% | activity, negative = cell killing [15, 19] -2.85% | activity, negative = cell killing [15, 20] 0.411%
